In PubChem BioAssay (NCATS):
Results filed as inconclusive are left out. Values without a mark were called inactive. Calls come from the whole dose curve; as a rule, active = well fitted activation curve with a large enough effect; inconclusive = small, poorly fitted or top-dose-only effect; inactive = no such curve, though single readings can be large or run the other way.

What follows are compounds tested against Rap guanine nucleotide exchange factor 3 (Homo sapiens) (UniProt O95398) (assay: Confirmatory qHTS for agonist of cAMP-regulated guanine nucleotide exchange factor 3 (EPAC1) (AID 1645881;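 note: EPAC1 catalysed release of BODIPY-GDP from Rap1B seen as fluorescence loss; 100% = effect of cAMP agonist control; nearly all actives have a fitted effect of over 75% in size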)). Settings: EPAC1 Rap1B BODIPY-GDP exchange fluorescence; series mostly up to 154 µM; activation: at the top concentration.
Chain of Rap guanine nucleotide exchange factor 3 (Homo sapiens) (O95398 whole entry, looked up): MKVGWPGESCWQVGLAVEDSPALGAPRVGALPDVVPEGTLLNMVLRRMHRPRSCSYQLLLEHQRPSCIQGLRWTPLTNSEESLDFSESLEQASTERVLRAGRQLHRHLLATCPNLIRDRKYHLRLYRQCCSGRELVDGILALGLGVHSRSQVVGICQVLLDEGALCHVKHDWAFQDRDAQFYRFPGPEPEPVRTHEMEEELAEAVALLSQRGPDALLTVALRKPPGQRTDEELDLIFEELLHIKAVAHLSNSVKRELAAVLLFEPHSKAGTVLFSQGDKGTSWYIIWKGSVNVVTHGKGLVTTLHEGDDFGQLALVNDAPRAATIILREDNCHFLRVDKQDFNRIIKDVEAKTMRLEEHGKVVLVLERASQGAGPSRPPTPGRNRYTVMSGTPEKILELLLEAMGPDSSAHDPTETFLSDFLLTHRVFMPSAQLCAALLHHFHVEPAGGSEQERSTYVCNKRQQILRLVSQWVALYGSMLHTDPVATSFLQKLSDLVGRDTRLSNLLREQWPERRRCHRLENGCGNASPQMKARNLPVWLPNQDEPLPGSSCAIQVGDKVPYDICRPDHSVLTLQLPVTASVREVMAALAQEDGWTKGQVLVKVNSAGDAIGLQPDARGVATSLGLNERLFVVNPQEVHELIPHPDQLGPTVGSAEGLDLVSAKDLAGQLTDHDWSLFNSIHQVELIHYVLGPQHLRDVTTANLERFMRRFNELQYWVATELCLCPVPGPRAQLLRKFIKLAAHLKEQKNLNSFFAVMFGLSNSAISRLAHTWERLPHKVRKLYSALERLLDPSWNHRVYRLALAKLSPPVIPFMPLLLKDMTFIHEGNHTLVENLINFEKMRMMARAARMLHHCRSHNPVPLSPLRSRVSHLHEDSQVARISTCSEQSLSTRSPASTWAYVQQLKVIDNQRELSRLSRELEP

First: O=C1CSC(=Nc2ccccc2)N1Cc1ccccc1
Second: O=C1OC(c2ccccc2)(c2ccccc2)c2ccsc21
The “activation” value of the first is higher: 17.3% for the first, 3.73% for the second.

Compared with C=CCN(CC=C)Cc1cc(=O)oc2cc(C)cc(C)c12, Cc1cc(C)c2c(CN3CCCCC3C)cc(=O)oc2c1 (stereo not given) is lower in “activation” value: 21.6% for the first, 8.74% for the second.

Compared with COc1ccc(Cl)cc1NC(=O)CN(C)Cc1ccc(OC)c(OC)c1, COc1ccc(Cl)cc1NC(=O)CN1c2ccccc2CC1C (stereo not given) is lower in “activation” value: 16.9% for the first, 13.5% for the second.

Compared with COC(=O)C1=NN(c2ccccc2)C2(S1)SC(C(C)=O)=C(C)N2c1ccccc1 (stereo not given), O=C(O)CCNC(=O)c1ccc(NC(=O)C(c2ccccc2)c2ccccc2)cc1 is lower in “activation” value: 13.5% for the first, 10.9% for the second.

Going from CC(=O)N1N=C2c3ccccc3CCC2C1c1cccs1 (stereo not given) to O=C(c1ccccc1F)n1c2c(c3ccccc31)CCCC2, the “activation” value rises from 7.22% to 9.48%.

First: COc1ccc(C2CC(=O)Oc3cc(C)c(Cl)cc32)cc1 (stereo not given)
Second: COc1c(Cl)cc(Cl)cc1CNc1ccc(S(N)(=O)=O)cc1
The “activation” value of the first is higher: 18.5% for the first, 13.4% for the second.

First: CCN(Cc1cc(=O)oc2cc(C)ccc12)c1ccccc1
Second: Cc1ccn2c(-c3csc(NCc4ccccc4)n3)c(C)nc2c1
The “activation” value of the first is lower: 11.9% for the first, 15.3% for the second.

Compared with Cc1nc(Nc2ccc(Br)cc2Br)c([N+](=O)[O-])c(=O)[nH]1, Cc1oc2cc(Br)c(O)c(Br)c2c1-c1ccccc1 is higher in “activation” value: 11.3% for the first, 26.3% for the second.

First: COc1ccc(Nc2cccc3ccccc23)cc1
Second: CCCCn1nnnc1C(c1cc2ccccc2o1)N1CCN(c2cc(C)nc3ccccc23)CC1 (stereo not given)
The “activation” value of the first is higher: 22.3% for the first, 14.4% for the second.

First: Cc1nn(-c2c(Cl)cc(Cl)cc2Cl)c(=O)c2ccccc12
Second: Cc1ccc(C23CC4CC(CC(C(=O)N(C)C)(C4)C2)C3)cc1
The “activation” value of the first is lower: 4.85% for the first, 26.9% for the second.
